Test results as given in PubChem BioAssay (NCATS).
Records with an inconclusive call do not appear. Calls of active or inactive are those of the source. Calls follow the shape of the dose curve; as a rule, active = well fitted inhibition curve with a large enough effect; inconclusive = small, poorly fitted or top-dose-only effect; inactive = flat fitted curve, though single readings scatter. Where a SMILES comes first, the peptide text is derived from it. [ ]: non-standard residue; d: D form. pGlu = O=C1CC[C@@H](C(=O)O)N1; Thz = O=C(O)[C@@H]1CSCN1

Target: Ubiquitin carboxyl-terminal hydrolase 1 (Homo sapiens) (UniProt O94782)
Test: Inhibitors of USP1/UAF1: Pilot qHTS (AID 504865); also: nearly all actives have a fitted effect of over 35% in size;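 as to activity change, negative = inhibition: rhodamine fluorescence freed from ubiquitin-rhodamine substrate followed over time; top concentration of the series differs between compounds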
Details: purified USP1/UAF1, Ub-rhodamine cleavage fluorescence; series mostly up to 114 µM; activity change, negative = inhibition: at the top concentration
Outline: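 Deubiquitinase activity followed as kinetic rhodamine fluorescence release from 150 nM Ub-Rho. 1 nM USP1/UAF1 with compound, after 15 min room-temperature preincubation, in HEPES pH 7.8 buffer containing TCEP, EDTA, BSA and Tween-20.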
% is scaled to controls: 0 for no effect and ±100 for the full control effect; potency is read from the fitted curve at half-maximal effect.

Chain of Ubiquitin carboxyl-terminal hydrolase 1 (Homo sapiens) (O94782 whole entry, looked up): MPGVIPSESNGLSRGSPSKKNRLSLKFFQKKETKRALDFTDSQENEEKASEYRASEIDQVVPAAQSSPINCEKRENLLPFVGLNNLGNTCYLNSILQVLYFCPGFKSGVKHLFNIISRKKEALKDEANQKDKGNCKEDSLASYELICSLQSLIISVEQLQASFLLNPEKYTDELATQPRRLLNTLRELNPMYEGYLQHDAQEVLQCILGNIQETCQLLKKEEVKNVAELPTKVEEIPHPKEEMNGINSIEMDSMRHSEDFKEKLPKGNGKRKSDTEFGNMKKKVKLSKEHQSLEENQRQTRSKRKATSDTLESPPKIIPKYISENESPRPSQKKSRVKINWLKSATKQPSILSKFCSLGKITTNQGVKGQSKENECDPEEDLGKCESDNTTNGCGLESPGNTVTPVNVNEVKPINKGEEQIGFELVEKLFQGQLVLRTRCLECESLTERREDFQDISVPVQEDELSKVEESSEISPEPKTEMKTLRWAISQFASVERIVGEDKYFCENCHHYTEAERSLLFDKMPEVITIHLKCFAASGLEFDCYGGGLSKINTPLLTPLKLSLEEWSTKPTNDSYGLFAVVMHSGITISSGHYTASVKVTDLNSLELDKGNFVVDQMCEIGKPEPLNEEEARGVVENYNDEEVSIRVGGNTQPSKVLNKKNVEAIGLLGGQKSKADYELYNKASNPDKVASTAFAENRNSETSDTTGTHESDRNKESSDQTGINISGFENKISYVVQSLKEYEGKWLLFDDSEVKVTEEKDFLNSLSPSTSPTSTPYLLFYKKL

Structure (SMILES)	activity change, negative = inhibition	Potency
CC(C(=O)O)c1ccc2c(c1)[nH]c1ccc(Cl)cc12 (stereo unspecified)	-3.54% (inactive)	
CCOc1ccc2nc(S(N)(=O)=O)sc2c1	-6.79% (inactive)	
Cc1nc2ccccc2n1Cc1ccc(Cl)cc1	-9.69% (inactive)	
O=C1CC[C@@H](C(=O)N2CSC[C@H]2C(=O)O)N1 ([pGlu]-[Thz]-OH)	0.0092% (inactive)	
CN1[C@@H]2CC[C@H]1CC(OC(c1ccccc1)c1ccccc1)C2 (stereo partly specified)		inactive
CC1(C)S[C@@H]2[C@H](NC(=O)[C@H](NC(=O)N3CCN(S(C)(=O)=O)C3=O)c3ccccc3)C(=O)N2[C@H]1C(=O)O	-7.71% (inactive)	
Cc1c(Nc2ncccc2C(=O)O)cccc1C(F)(F)F		inactive
CN(C)c1ccc(C(=C2C=CC(=[N+](C)C)C=C2)c2ccccc2)cc1		50.1 µM (active)
Nc1ccc(C(=O)O)c(O)c1		inactive
CCOC(=O)c1ccccc1O	1.4% (inactive)	
Cc1[nH]cnc1CN1CCc2c(c3ccccc3n2C)C1=O	-3.6% (inactive)	
CCCCC[C@H](O)/C=C/[C@@H]1[C@@H](C/C=C\CCCC(=O)O)[C@@H](O)C[C@H]1O	-5.39% (inactive)	
O=C(O)COc1ccc(C(=O)c2cccs2)c(Cl)c1Cl		inactive
c1ccc2sc(SN3CCOCC3)nc2c1	-7.53% (inactive)	
O=C(/C=C/c1ccccc1)NCCO	-14.9% (inactive)	
O=C1CN(/N=C/c2ccc(-c3ccc([N+](=O)[O-])cc3)o2)C(=O)N1	-11.4% (inactive)	
O=C(c1cc(O)c(O)c([N+](=O)[O-])c1)c1ccccc1F	-2.72% (inactive)	
O=C(O)Cc1ccc(-c2ccccc2)cc1	-5.01% [at 54.9 µM] (inactive)	

Structure (SMILES)	activity change, negative = inhibition	Potency
Nc1c(CC(=O)O)cccc1C(=O)c1ccc(Br)cc1	-11.7% (inactive)	
NC(=O)C(c1ccccc1)(c1ccccc1)[C@@H]1CCN(CCc2ccc3c(c2)CCO3)C1	-4.99% (inactive)	
COc1cc(/C=C/C(=O)N2CCN(CC(=O)N3CCCC3)CC2)cc(OC)c1OC	-4.37% (inactive)	
O=C(O)[C@H](CC(=O)N1C[C@H]2CCCC[C@H]2C1)Cc1ccccc1	-2.45% (inactive)	
N=C(N)N	-6.42% (inactive)	
COc1cc2c3cc1Oc1cc(ccc1O)C[C@@H]1c4c(cc(OC)c(O)c4Oc4ccc(cc4)C[C@@H]3N(C)CC2)CC[N+]1(C)C	0.411% (inactive)	
Cc1c(N)c(=O)n(-c2ccccc2)n1C	3.71% [at 54.9 µM] (inactive)	
CC1(C)[C@@H](O)CC[C@]2(C)[C@H]3C(=O)C=C4[C@@H]5C[C@@](C)(C(=O)O)CC[C@]5(C)CC[C@@]4(C)[C@]3(C)CC[C@@H]12	-5.66% (inactive)	
CC(C(=O)O)c1ccc(C(=O)c2cccs2)cc1 (stereo unspecified)	-8.21% (inactive)	
CCCCCC[C@@H](O)C/C=C\CCCCCCCC(=O)O	-6.79% (inactive)	
O=C1C(SCCO)=C(SCCO)C(=O)c2ccccc21		15.8 µM (active)
CCCC(=O)OC[C@@H](OC(=O)CCC)[C@@H](OC(=O)CCC)[C@H](Cn1c2nc(=O)[nH]c(=O)c-2nc2cc(C)c(C)cc21)OC(=O)CCC		39.8 µM (active)
C=CCN1C(=O)C(CC(C)C)NC1=S (stereo unspecified)		inactive
C=C(Nc1ccc(OCC)cc1)Nc1ccc(OCC)cc1		inactive
COc1cc(NC(C)CCCN)c2ncccc2c1 (stereo unspecified)		39.8 µM (active)
Oc1c(Br)cc(Br)c2cccnc12	-10.9% (inactive)	
C[S+](CC[C@H](N)C(=O)O)C[C@H]1O[C@@H](n2cnc3c(N)ncnc32)[C@H](O)[C@@H]1O (stereo partly specified)	-4.99% (inactive)	
CCCSc1ccc2nc(NC(=O)OC)[nH]c2c1	11.1% [at 54.9 µM] (inactive)	
